# Results: PubChem BioAssay AID2551 (National Center for Advancing Translational Sciences (NCATS), 2010)
# Where “and” joins values, the source holds several entries; their conditions need not be identical. Equal values may be shown once. In all, about 310,000 compounds went through this assay and about 17,000 (5.5%) were called active. About 11% were inconclusive and are not listed. The call rests on the fitted dose curve; in most records, active means well fitted inhibition curve with a large enough effect; inconclusive means small, poorly fitted or top-dose-only effect, or effect the other way; inactive means no such curve, though single readings can be large or run the other way. For the sample, actives were picked, then their nearest neighbours and some compounds at random. Some structures have more than one record in an assay (separate samples or runs), and their calls can disagree.
# Molecular target: Nuclear receptor ROR-gamma (Mus musculus) (UniProt P51450)
# Sequence (P51450 whole entry, looked up): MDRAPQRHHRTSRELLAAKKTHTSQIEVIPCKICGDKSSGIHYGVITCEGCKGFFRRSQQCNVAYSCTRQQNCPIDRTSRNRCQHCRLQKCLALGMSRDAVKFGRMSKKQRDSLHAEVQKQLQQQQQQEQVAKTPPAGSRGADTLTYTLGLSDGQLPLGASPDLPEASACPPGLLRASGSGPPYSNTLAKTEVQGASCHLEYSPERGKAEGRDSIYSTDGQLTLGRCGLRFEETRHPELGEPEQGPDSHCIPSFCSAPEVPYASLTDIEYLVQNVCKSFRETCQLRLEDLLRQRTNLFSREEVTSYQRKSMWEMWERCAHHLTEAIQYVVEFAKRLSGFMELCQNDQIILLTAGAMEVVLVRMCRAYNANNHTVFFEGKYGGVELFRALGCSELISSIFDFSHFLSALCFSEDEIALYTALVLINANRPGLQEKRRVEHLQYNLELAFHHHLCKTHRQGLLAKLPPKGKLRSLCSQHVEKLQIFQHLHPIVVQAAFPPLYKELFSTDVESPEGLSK
# Assay: qHTS for inhibitors of ROR gamma transcriptional activity; further: nearly all actives have a fitted effect of over 60% in size
# Conditions: Drosophila S2 Gal4-RORgamma UAS-luciferase reporter, 20 h; series mostly up to 53.6 µM; activity change, negative = inhibition: at the top concentration
# In short: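 A Gal4/UAS one-hybrid system in insect cells: metallothionein-promoter Gal4–ROR gamma fusion plus Photinus luciferase reporter. Copper sulfate 700 uM final, 20 hr ambient incubation, luminescent detection after 10 min with reagent.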
# On the % scale 0 is the no-effect control and ±100 the full control effect; potency means the concentration at half of the fitted maximal effect.
Structure (SMILES),"activity change, negative = inhibition",Potency
CCc1ccccc1NC(=O)c1ccc2snnc2c1,-1.7% (inactive),–
CCc1nnc(NC(=O)c2ccc(S(=O)(=O)NC3CCCCC3)cc2)s1,1.55% (inactive),–
Cc1ccc(S(=O)(=O)NNC(=O)/C=C/c2cccc(F)c2)cc1,-0.345% (inactive),–
Cc1ccc(S(=O)(=O)N2CCCC(C(=O)N3CCN(C)CC3)C2)cc1 (stereo unspecified),-10.6% (inactive),–
O=C(O)/C=C/c1ccc2c(c1)OCCO2,-3.92% (inactive),–
COc1ccc2[nH]c(=S)cc(C)c2c1,–,7080 nM (active)
Cc1ccc(/C=N/NC(=O)CNC(=O)COc2ccccc2)o1,14.7% (inactive),–
C#CC(C)(C)NC(=O)c1cnc(-c2ccccc2)nc1-c1ccccc1,-14.4% (inactive),–
COc1ccc(-c2nnc3ccc(SCc4ccccc4)nn23)cc1,18.6% (inactive),–
COc1ccc(CCn2c(-c3ccco3)nc3nc4ccccc4nc32)cc1OC,-7.43% [at 10 µM] (inactive),–
CCCc1nnc(NC(=O)CCC(=O)N2CCN(S(=O)(=O)c3ccc(OC)cc3)CC2)s1,12.7% (inactive),–
N#Cc1c(-c2ccccc2)nc(SCc2cccc(C(F)(F)F)c2)[nH]c1=O,-5.35% (inactive),–
C=CCn1c(C)cc(C2=NNC(=NCC)SC2)c1C,–,562 nM (active)
COCCn1c(=S)[nH]c2cc(C(=O)NCCc3ccc(OC)c(OC)c3)ccc2c1=O,-10.7% (inactive),–
CC1CCCCN1S(=O)(=O)c1ccc(C(=O)Nc2nnc(-c3cccs3)o2)cc1 (stereo unspecified),–,89.1 nM (active)
Cc1ccc(CSCC(N)C(=O)O)cc1 (stereo unspecified),4.89% (inactive),–
O=C(O)CC(c1ccccc1F)N1Cc2ccccc2C1=O (stereo unspecified),13.5% (inactive),–
Cc1c(Cl)cccc1NC(=O)CSc1ccc(-c2cccnc2)nn1,0.66% (inactive),–
COc1ccc(NC(=O)N2CCCC(C(=O)Nc3ccccc3OC)C2)cc1 (stereo unspecified),-2.34% (inactive),–
Cc1ccccc1CNC(=O)CCC(=O)N1Cc2ccccc2Oc2ncccc21,4.13% (inactive),–
C/C(=N\NC(=O)c1ccc2ccccc2c1)c1cccnc1,-21.8% (inactive),–
Cn1nc(-c2ccccc2)c2cc([N+](=O)[O-])ccc21,-15.4% (inactive),–
Cc1ccc(-n2c(C)cc(/C=N\NC(=O)CC(=O)NC(C)C)c2C)cc1,-24.7% (inactive),–
COC(=O)c1ccccc1NC(=O)CSc1nc2c(c(=O)[nH]1)CCC2,-15.8% (inactive),–
CC(C)n1c(C(O)c2ccccc2)nc2ccccc21 (stereo unspecified),-20.2% (inactive),–
CCN1C(=S)N[C@@H](CCc2ccccc2)[C@H](C(=O)OC)[C@H]1C,–,inactive and 2.24 µM (active)
